# Tested on: CSNK2A2
# Conditions: concentration: 1 μM, replicates: in singlicate; n = 1
# 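Further: KINOMEscan kinase panel screen.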
row,Compound,%Inh [%]
1,CN1C(=O)C(Nc2ccccc2)=C(c2ccccc2)C1=O [SB-300079],0
2,CCC(=O)c1c(-c2ccccc2)c2cc(Cl)ccc2c(=O)n1Cc1ccc(C(=O)O)cc1,0
3,COc1cc(Nc2nccc(N3CCC(NC(=O)C(C)c4ccc(Cl)cc4)C3)n2)cc(OC)c1OC (stereo not drawn) [GSK1379757],0
4,O=C(NCc1cccs1)c1cc(C(=O)c2c(Cl)cccc2Cl)c[nH]1 [GW823670],0
5,Cl.c1ccc(Cn2cnc3cc(Nc4ncnc5ccccc45)ccc32)cc1 [GW272142],0
6,COc1cc2ncn(-c3cc(OCc4ccc(S(C)(=O)=O)cc4)c(C(N)=O)s3)c2cc1OC [GW869979],0
7,CCS(=O)c1ccc(-c2coc3ccc(-c4nnc(C)o4)cc23)cc1 (stereo not drawn),31
8,O=C(Nc1n[nH]c2nc(-c3ccccc3)c(Br)cc12)C1CC1 [SB-708998],4
9,Cl.NS(=O)(=O)c1cccc(Nc2cc(-c3ccc(F)cc3)n[nH]2)c1 [GW824645],20
10,COC(=O)c1c(-c2ccccc2)c2cc(Br)ccc2c(=O)n1Cc1ccc(NC(=O)CCC(=O)O)cc1,19
11,CCCNC(=O)Nc1ccc(Oc2ncnc3ccn(C)c23)cc1,33
12,FC(F)(F)c1ccc(-c2ncn(CCCN3CCOCC3)c2-c2ccncc2)cc1 [SB-217780],5
13,Cc1c(Cn2c(C)nn3c(=O)cc(N4CCO[C@H](C)C4)nc23)cccc1C(F)(F)F [GSK2373690],0
14,COc1cccc(-n2cnc3c(N)ncnc32)c1 [SKF-97416],11
15,Nc1nc(N)c2nc(-c3ccccc3)[nH]c2n1 [SKF-12778],22
16,COc1ccc(CNC(=O)NC2CCN(c3ccnc(Nc4ccc(F)cc4)n3)C2)cc1 (stereo not drawn) [GSK1379706],12
17,COc1cccc(C2=C(N(C)c3ccccc3)C(=O)NC2=O)c1 [SB-334865],3
18,COc1ccc(-c2cc3c(C)nc(N)nc3n([C@H]3CC[C@H](OCCO)CC3)c2=O)cn1,11

row,Compound,%Inh [%]
1,Nc1ncnc2c1ncn2-c1cccc2ccccc12 [SKF-97184],0
2,Cc1ccc(-c2ccc3c(ccc4sc5c(c43)NC[C@@H](C)N=C5N(C)C)n2)cn1,0
3,COc1cccc(C2=C(Nc3cccc(C(=O)O)c3)C(=O)NC2=O)c1 [SB-390770],19
4,Cc1nc(N(C)[C@H]2CN(C(=O)CC#N)CC[C@H]2C)c2cc[nH]c2n1,6
5,CN(C)c1cc(-c2ccc3c(N)n[nH]c3c2)nc(N)n1 [GSK2219329],11
6,COc1ccc(-c2cc3c(C)nc(N)nc3n([C@H]3CC[C@H](O)CC3)c2=O)cn1,0
7,OCCCNc1nccc(-c2c(-c3cccc(C(F)(F)F)c3)nn3cc(C(F)(F)F)ccc23)n1 [GW630813],27
8,O=C(Nc1n[nH]c2cc(-c3ccccc3F)ccc12)C1CC1 [SB-733371],0
9,Nc1nc(-c2ccccc2F)c(-c2ccnc3ccccc23)s1 [GW560459],0
10,Cn1c(=O)c(F)c(Nc2ccc(I)cc2F)c2c(=O)n(OC[C@H](O)CO)cnc21,0
11,Cc1cc(Nc2nc(-c3cccc(C)n3)nc3ccccc23)ccn1 [GW872411],5
12,COc1cc2nccc(Nc3ccc(OCc4ccc(NC(C)=O)cc4)cc3)c2cc1OC.Cl [GW440135],0
13,Cc1nnc(-c2ccc(C)c(-c3ccc(C(=O)O)cc3)c2)o1 [GW608005],8
14,CCS(=O)(=O)c1ccc(OC)c(Nc2ncc(-c3ccc(F)cc3)o2)c1.Cl [GW591947],17
15,CCc1ccc(-c2ccc3c(c2)-c2nn(C)cc2S(=O)(=O)N3C)cc1,0
16,CCC(=O)c1c(-c2ccccc2)c2cc(Cl)ccc2c(=O)n1Cc1cc(S(C)(=O)=O)n(CCC(C)(C)O)n1,22
17,C[C@@H]1CC[C@H](C(=O)NC2CCCCC2)CN1c1cc(-c2ccc3c(N)n[nH]c3c2)nc(N)n1 [GSK2291363],0
18,O=c1cc(N2CCOCC2)nc2n(Cc3ccc(F)c(Cl)c3)ccn12 [GSK2297099],6

# Tested on: T1, CTK
# T1 construct: gene MATK
# Conditions: concentration: 1 μM, replicates: in singlicate; n = 1
row,Compound,%Inh [%]
1,CN1C(=O)C(Nc2ccccc2)=C(c2ccccc2)C1=O [SB-300079],28
2,CCC(=O)c1c(-c2ccccc2)c2cc(Cl)ccc2c(=O)n1Cc1ccc(C(=O)O)cc1,0
3,COc1cc(Nc2nccc(N3CCC(NC(=O)C(C)c4ccc(Cl)cc4)C3)n2)cc(OC)c1OC (stereo not drawn) [GSK1379757],0
4,O=C(NCc1cccs1)c1cc(C(=O)c2c(Cl)cccc2Cl)c[nH]1 [GW823670],0
5,Cl.c1ccc(Cn2cnc3cc(Nc4ncnc5ccccc45)ccc32)cc1 [GW272142],0
6,COc1cc2ncn(-c3cc(OCc4ccc(S(C)(=O)=O)cc4)c(C(N)=O)s3)c2cc1OC [GW869979],15
7,CCS(=O)c1ccc(-c2coc3ccc(-c4nnc(C)o4)cc23)cc1 (stereo not drawn),0
8,O=C(Nc1n[nH]c2nc(-c3ccccc3)c(Br)cc12)C1CC1 [SB-708998],0
9,Cl.NS(=O)(=O)c1cccc(Nc2cc(-c3ccc(F)cc3)n[nH]2)c1 [GW824645],19
10,COC(=O)c1c(-c2ccccc2)c2cc(Br)ccc2c(=O)n1Cc1ccc(NC(=O)CCC(=O)O)cc1,6
11,CCCNC(=O)Nc1ccc(Oc2ncnc3ccn(C)c23)cc1,35
12,FC(F)(F)c1ccc(-c2ncn(CCCN3CCOCC3)c2-c2ccncc2)cc1 [SB-217780],0
13,Cc1c(Cn2c(C)nn3c(=O)cc(N4CCO[C@H](C)C4)nc23)cccc1C(F)(F)F [GSK2373690],0
14,COc1cccc(-n2cnc3c(N)ncnc32)c1 [SKF-97416],48
15,Nc1nc(N)c2nc(-c3ccccc3)[nH]c2n1 [SKF-12778],24
16,COc1ccc(CNC(=O)NC2CCN(c3ccnc(Nc4ccc(F)cc4)n3)C2)cc1 (stereo not drawn) [GSK1379706],0
17,COc1cccc(C2=C(N(C)c3ccccc3)C(=O)NC2=O)c1 [SB-334865],0
18,COc1ccc(-c2cc3c(C)nc(N)nc3n([C@H]3CC[C@H](OCCO)CC3)c2=O)cn1,2

row,Compound,%Inh [%]
1,Nc1ncnc2c1ncn2-c1cccc2ccccc12 [SKF-97184],0
2,Cc1ccc(-c2ccc3c(ccc4sc5c(c43)NC[C@@H](C)N=C5N(C)C)n2)cn1,8
3,COc1cccc(C2=C(Nc3cccc(C(=O)O)c3)C(=O)NC2=O)c1 [SB-390770],0
4,Cc1nc(N(C)[C@H]2CN(C(=O)CC#N)CC[C@H]2C)c2cc[nH]c2n1,19
5,CN(C)c1cc(-c2ccc3c(N)n[nH]c3c2)nc(N)n1 [GSK2219329],0
6,COc1ccc(-c2cc3c(C)nc(N)nc3n([C@H]3CC[C@H](O)CC3)c2=O)cn1,0
7,OCCCNc1nccc(-c2c(-c3cccc(C(F)(F)F)c3)nn3cc(C(F)(F)F)ccc23)n1 [GW630813],0
8,O=C(Nc1n[nH]c2cc(-c3ccccc3F)ccc12)C1CC1 [SB-733371],3
9,Nc1nc(-c2ccccc2F)c(-c2ccnc3ccccc23)s1 [GW560459],0
10,Cn1c(=O)c(F)c(Nc2ccc(I)cc2F)c2c(=O)n(OC[C@H](O)CO)cnc21,0
11,Cc1cc(Nc2nc(-c3cccc(C)n3)nc3ccccc23)ccn1 [GW872411],18
12,COc1cc2nccc(Nc3ccc(OCc4ccc(NC(C)=O)cc4)cc3)c2cc1OC.Cl [GW440135],20
13,Cc1nnc(-c2ccc(C)c(-c3ccc(C(=O)O)cc3)c2)o1 [GW608005],0
14,CCS(=O)(=O)c1ccc(OC)c(Nc2ncc(-c3ccc(F)cc3)o2)c1.Cl [GW591947],0
15,CCc1ccc(-c2ccc3c(c2)-c2nn(C)cc2S(=O)(=O)N3C)cc1,0
16,CCC(=O)c1c(-c2ccccc2)c2cc(Cl)ccc2c(=O)n1Cc1cc(S(C)(=O)=O)n(CCC(C)(C)O)n1,0
17,C[C@@H]1CC[C@H](C(=O)NC2CCCCC2)CN1c1cc(-c2ccc3c(N)n[nH]c3c2)nc(N)n1 [GSK2291363],0
18,O=c1cc(N2CCOCC2)nc2n(Cc3ccc(F)c(Cl)c3)ccn12 [GSK2297099],0

# From article PMC5540273 (PLoS ONE, 2017)
